Screening results as filed in PubChem BioAssay.
HIF-2a block – blocks HIF-2a reporter activity | 786-0 RCC cells HIF-2a reporter, luciferase luminescence, overnight | 0.72% of 360,000 active | inhibition, % at 18.8 µM | AID 624352;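 active = inhibition of the luminescence signal of 40% or more relative to plate controls, in a single-dose primary screen at 18.75 µM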
Shn3 3UTR inh – reduces Shn3 3'UTR luciferase signal in osteoblasts | Clone20 osteoblast Shn3 3'UTR firefly luciferase, 24 h | inhibition, % at 12.5 µM | 0.52% of 360,000 active | AID 588674;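 active = mean inhibition of at least 75% with every replicate also reaching 75%; inconclusive = mean inhibition at least 75% but some replicate below; inactive = mean inhibition below 75%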;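 also: 0% = median of neutral control wells and 100% = pilot-screen positive control compound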
Peg3 promoter – Peg3 promoter activity inhibition | HeLa PEG-Prom luciferase reporter, luminescence, overnight | inhibition, % at 20 µM | 1.7% of 360,000 active | AID 588405;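 active = inhibition of at least 50% at 20 µM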
CF NFkB block – inhibitors of cystic fibrosis induced NF-kB | KKLEB NF-kB-GFP reporter, PAF-induced, GFP fluorescence overnight | inhibition, % at 5 µM | 0.86% of 360,000 active;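 active = at least 50% inhibition at 5 µM, scaled per plate between neutral and stimulator controls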;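 also: PAF is a Pseudomonas aeruginosa culture filtrate used as stimulus; plate controls were PAF-stimulated DMSO wells for no effect and unstimulated DMSO wells for full effect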
KKLEB cytotox – CF airway cell cytotoxicity counter-screen. 0.36% of 360,000 active. activity change (cytotoxicity), % at 5 µM. KKLEB CF airway cells viability, ATPlite luminescence, overnight; hits give low values; cells stimulated with P. aeruginosa culture filtrate;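 active = corrected activity change at or below -50% at 5 µM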
TRPM1 prom inh – reduces MITF-dependent TRPM1 promoter luciferase signal | inhibition, % at 12.5 µM | AID 488899 | 0.83% of 330,000 active | SK-MEL-5 TRPM1 promoter luciferase, 24 h;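 active = mean inhibition across replicates of 60% or more, whatever share of single replicates reaches that level; inconclusive = some that reach 60%, reason not given; inactive = mean inhibition across replicates below 60%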
* = called active by the depositor; ? = inconclusive; . = no result given; ! = not active in a repeat. Shown are actives, neighbours in structure and some others; about 2.7% of the full set was active somewhere.

SMILES	HIF-2a block	Shn3 3UTR inh	Peg3 promoter	CF NFkB block	KKLEB cytotox	TRPM1 prom inh
CN1CCN(C2Cc3cc(Cl)ccc3Sc3cc(F)ccc32)CC1 (stereo unspecified)	8	23	91*	26	-7	3
COc1cc(/C=C/c2ccc3cccc(O)c3n2)cc(Br)c1OC	-215	0	-175	12	8	-1
Cc1ccc(N=c2ssnc2Cl)cc1	-17	88*	-42	-11	13	2
COCCn1c(C)cc(C2=NNC(=Nc3ccc(Cl)cc3Cl)SC2)c1C	7	5	-3	3	1	13
O=C(COC(=O)c1cc([N+](=O)[O-])ccc1Cl)NC1CCCC1	17	6	6	-11	-2	-19
OC(CN1CCCCC1)Cn1c2ccc(Cl)cc2c2cc(Cl)ccc21 (stereo unspecified)	7	-27	104*	28	-14	-12
COc1ccc(-c2csc(C(C)(O)c3cccnc3)n2)cc1 (stereo unspecified)	-53	-15	-20	-18	-4	.
O=c1cc(-c2ccccc2)cc(-c2ccccc2)n1O	-22	92*	15	-12	-28	15
CC(Oc1cccc(Br)c1)C(=O)NNC(=O)c1ccccn1 (stereo unspecified)	2	?	32	-6	-8	82*
O=C(Nc1ccc(N2CCOCC2)cc1)Nc1ccc2nc(-c3ccco3)c(-c3ccco3)nc2c1	0	41	47	70*	-42	-13
COc1ccc(NC(=O)C2Cc3c(-c4cccc(F)c4)ccnc3O2)cn1 (stereo unspecified)	7	32	18	-4	-9	.
COC(=O)c1cn(C(=O)/C=C/c2ccc(OC)c(OC)c2)c2ccccc12	-86	-38	82*	12	-16	-20
Cc1ccc(-c2nc(-c3ccccc3)no2)c(Cl)c1	61*	44	9	-2	-80*	49
Cc1cc(-c2ccccc2)n(-c2cc(N/N=C/c3ccccc3O)ncn2)n1	47*	89*	45	74*	-54*	50
O=C(Cc1ccccc1)Nc1cccc(N2C(=O)C=CC2=O)c1	27	45	96*	52*	2	4
CCOC(=O)Cc1ccc(Nc2nc3cc(-c4sccc4C)sc3c(=O)n2C)cc1	-58	5	-27	21	-11	.
Cc1ccc(S(=O)(=O)N2CCN(c3ncnc4sccc34)CC2)cc1	19	87*	26	-2	-16	20
Cn1cc(C(=O)c2ccc(Cl)cc2Cl)cc1C(=O)N/N=C(\N)COc1ccc(Cl)cc1	30	18	53*	5	1	8
Cc1cccc(CN2CCC(n3nccc3NC(=O)CCCc3ccccc3)CC2)c1	9	28	11	-16	12	.
COc1cc(C)c(C(=O)CC(=O)c2c(C)cc(OC)cc2C)c(C)c1	23	84	50*	9	-6	.
C[C@H]1CN([C@@H](C)CO)S(=O)(=O)c2ccc(C#Cc3cccnc3)cc2O[C@@H]1CN(C)C(=O)Nc1ccc2c(c1)OCO2	12	8	-6	28	-17	.
CCN1C(N(C)CCc2cccs2)=N[C@@H](c2ccccc2)C(C(=O)OC)=C1C	7	18	-5	-24	-12	11
Clc1ccc(-n2cnc3c(Cl)ncnc32)cc1Cl	0	22	74*	-3	-8	5
CC(C)NC(=O)NC(=O)COC(=O)CCCSc1nc2ccccc2s1	13	-3	-1	9	14	0
Cc1cc(C)n(CC(=O)N/N=C/c2ccc([N+](=O)[O-])s2)n1	4	-1	-10	-3	-3	47
SMILES	HIF-2a block	Shn3 3UTR inh	Peg3 promoter	CF NFkB block	KKLEB cytotox	TRPM1 prom inh
Cc1cc2nc(C(C)(C)C)c(Cc3cccc(F)c3)n2c(C)c1Br	17	7	-1	38	-34	.
C=C1C(=O)CC2=C1[C@](Cc1ccc(F)cc1)(C(=O)OC)N(C(=O)c1ccccc1)C2	14	.	.	.	.	.
CCCCC(=O)NC(c1cccs1)c1cc(Cl)c2cccnc2c1O (stereo unspecified)	7	24	51*	4	-15	45
O=C(NCc1cccc(F)c1)c1[nH]c(C(F)(F)F)nc1-c1ccccc1	0	3	16	11	-9	.
CC(=O)NCc1ccc(C(=O)CCl)s1	18	-13	69*	9	-26	39
CC(C)C[C@@H](CN1CCC[C@H]1CN1C(=O)C(=O)NC[C@@H]1Cc1ccccc1)N1C[C@H](Cc2ccc(O)cc2)N(CC2CCCCCC2)C(=O)C1=O	-13	.	.	.	.	.
Cn1c(NCCc2ccncc2)nc2cc(-c3cccc(C(F)(F)F)c3)sc2c1=O	-88	7	-38	16	-6	.
CCOc1ccc(C2Nc3ccc4ccccc4c3-c3c2c(=O)oc2ccccc32)cc1 (stereo unspecified)	-10	10	47	13	-25	29
CCOC(=O)[C@]12CCC=C1N(CCC1=CCCCC1)C(=O)[C@H](CC(=O)N1CCSCC1)C2	-15	.	.	.	.	.
O=C(/C=C/[C@H]1O[C@@H](n2ccc(=O)[nH]c2=O)[C@H](O)[C@@H]1O)NCc1ccccc1	-4	-2	6	-17	8	.
CN1CCN(CCCNC(=O)c2ccc3c(Cl)c4c(nc3c2)CCCC4)CC1	-20	-29	87*	1	3	-17
CCC(=O)Nc1cccc(C(=O)/C=C/c2ccc(F)cc2)c1	27	1	100*	47	0	62*
O=C(NC1CCCC1)C(C1CC1)n1c(-c2ccnc3ccccc23)nc2ccccc21 (stereo unspecified)	10	.	.	.	.	.
Cc1nc(NC(=O)c2ccc(-c3cc4ccccc4oc3=O)cc2)ccc1Br	9	-9	82*	4	-1	0
CCOc1ccccc1C(=O)N(Cc1ccccc1)Cc1cc2cc3c(cc2[nH]c1=O)OCCO3	2	-7	61*	48	-62*	6
COc1ccc(C(=O)Nc2ccccc2C(=O)N/N=C/c2ccncc2)cc1OC	-179	-41	-132	12	-60*	-40
CN(C)CCNC(=O)c1ccccc1-c1cc2ccccc2c(=O)o1	12	-9	1	8	-8	-13
CCCS(=O)(=O)NC(=O)C1(C)CCN(C(=O)c2ccc(OC)cc2)C1 (stereo unspecified)	23	10	0	4	1	.
Cc1cccc(NC(=O)CSc2nc3c([nH]c4ccccc43)c(=O)n2C)c1	23	25	32	-17	-15	.
C[C@H]1CCCCO[C@H](CN(C)Cc2ccc(C(=O)O)cc2)[C@@H](C)CN([C@@H](C)CO)C(=O)c2cc(NS(=O)(=O)c3cn(C)cn3)ccc2O1	8	-3	8	1	-30	.
C[C@H](CO)N1C[C@H](C)[C@H](CN(C)Cc2ccncc2)Oc2cc(-c3ccccc3F)ccc2S1(=O)=O	11	6	8	-11	-2	.
O=[N+]([O-])c1cc(Br)c(Nc2ccccc2)c([N+](=O)[O-])c1	22	29	35	44	-17	39
O=C(C[C@H]1C/C=C\CC[C@@H](Cc2ccc(F)cc2)C(=O)O[C@H](c2ccccc2)CNC1=O)N[C@H](CO)Cc1ccccc1	4	-10	81*	11	-41	3
